Our source for the Potency, outcome and max response values is PubChem BioAssay (NCATS).

Assay [1] is described as follows: Cell Viability - MRC5 (AID 434; calls by dose curve;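 further: potency means the concentration at half of the fitted maximal effect; potency reflects cytotoxicity seen as loss of intracellular ATP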). The following applies: MRC5 lung fibroblast viability, qHTS. The essentials:
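MRC5 normal human lung fibroblasts, 1500 cells/well, exposed to compound for 40 hr at 37 C. Cellular ATP was read by CellTiter-Glo luminescence; data normalized to DMSO and 100 uM tamoxifen, with AC50 from Hill fits.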
For orientation: Quantitative high-throughput screening tests each substance at several concentrations.

Assay [2] in a line: Cell Viability - HUV-EC-C (AID 542). Further: on the % scale 0 is the no-effect control and ±100 the full control effect; nearly all actives have a fitted effect of over 35% in size. The note with it: HUV-EC-C endothelial cell viability, qHTS; series mostly up to 92.2 µM. The essentials:
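Decrease in cellular ATP, quantified by luciferase luminescence, reflects toxicity in normal human vascular endothelial HUV-EC-C cells given compound for 40 hr in complete culture medium. Values are AC50s from concentration-response curves.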

Assay [3] in a line: Cellular Toxicity (caspase-3) HepG2 (AID 654).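 Further: cells exposed to compound for 16 hours before reading; 0% = DMSO alone and 100% = caspase signal from 100 µM tamoxifen.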 The following applies: HepG2 caspase-3 activation, luminescence; series mostly up to 92.2 µM. In outline:
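qHTS, HepG2, 1500 cells/well, complete medium; cpd 16 h 37 °C; Caspase-Glo 3/7, 20 min RT; lum. Norm: DMSO vs 100 uM tamoxifen; AC50 Hill fit.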

The nature of assay [4]: Cellular Toxicity (caspase-3) HUV-EC-C (AID 656). The note with it: HUV-EC-C cells, caspase-3 activation (apoptosis); series mostly up to 92.2 µM. The essentials:
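HUV-EC-C endothelial cells, 1000/well, were pre-incubated 5 hr at 37°C, then exposed to compounds for 16 hr at 37°C. Caspase-Glo 3/7 luminescence was read after 20 min at room temperature. AC50 came from Hill fits, normalized to DMSO and 100 uM tamoxifen.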

Assay [5] can be described thus: Cellular Toxicity (caspase-3) SHSY5Y (AID 657). The following applies: SH-SY5Y caspase-3 activation; series mostly up to 91.7 µM. In outline: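 SH-SY5Y human neuroblastoma cells (1500/well) were treated with compounds for 16 h at 37 °C, then Caspase-Glo 3/7 luminescence was read after 1 h at room temperature. Data normalized to DMSO and 10 uM staurosporine; AC50 from Hill fits.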

Assay [6] is described as follows: Cellular Toxicity (caspase-3) Mesangial (AID 660).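 Further: combined caspase 3 and 7 activity read by Caspase-Glo luminescence.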 The note with it: mesangial cells, normalized: DMSO 0%, 100 µM tamoxifen 100%; series mostly up to 91.7 µM. In outline: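 Concentration-response qHTS: compound-induced rise in caspase 3/7 luminescence in human mesangial cells after 16 h, normalized to DMSO and 100 uM tamoxifen controls.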
The nature of assay [7]: Cellular Toxicity (caspase-3) SK-N-SH (AID 661). The following applies: SK-N-SH caspase-3 activation, qHTS, DMSO as zero, staurosporine as full; series mostly up to 91.7 µM. In outline:
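Caspase 3/7 activation is measured as a luminescence increase from aminoluciferin released by substrate cleavage in SK-N-SH cells after 16 hr compound treatment; values are AC50 from concentration-response curves.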

Assay [8] can be described thus: Cellular Toxicity (caspase-3) H-4-II-E (AID 663).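 Further: cells exposed to compound for 16 hr before readout.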 The note with it: H-4-II-E rat hepatoma; Potency: caspase-3 activation; series mostly up to 92.2 µM. The essentials: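 Rat hepatoma H-4-II-E cells (1500/well) plated 5 hr, then exposed to compound titrations for 16 hr at 37 °C. Caspase-Glo 3/7 luminescence read after 20 min at RT; data normalized to DMSO and 100 uM tamoxifen, AC50 from Hill fits.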

Assay [9] is described as follows: Cellular Toxicity (caspase-3) N2a (AID 665).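 Further: compound exposure lasted 16 h at 37 °C before readout.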 The note with it: N2a cells, luminescence, normalized: DMSO 0%, 10 µM staurosporine 100%; series mostly up to 92.2 µM. In outline:
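Plated mouse neuroblastoma N2a cells received titrated compounds for 16 h in complete medium. Caspase activity was then detected with a peptide-aminoluciferin luminescent reagent.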

Assay [10] in a line: Cellular Toxicity (caspase-3) Renal Proximal Tubule (AID 667).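 Further: cells exposed to compound for 16 hours at 37 °C before detection.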 The following applies: renal proximal tubule cells, primary cells freshly taken from rat; Potency: caspase-3 activation; series mostly up to 91.7 µM. The essentials:
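Primary rat proximal tubule cells, 1000/well, 5 h plating at 37 °C, then compound 16 h at 37 °C. Caspase-Glo 3/7 reagent, 1 h RT, luminescence. Normalized to DMSO (basal) and 10 uM staurosporine (100%); Hill-fit AC50.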

A short description of assay [11]: MultiTox-Fluor Cytotoxicity Assay - LYMP1-001 - Dead Cells (AID 946). Further: potency means the concentration at half of the fitted maximal effect. The following applies: LYMP1-001 lymphoblastoid cells, dead-cell protease fluorescence; series mostly up to 92.2 µM. The essentials: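 LYMP1-001 lymphoblastoid cells (2500/well) treated 16 h at 37 C. Dead-cell protease cleavage of bis-AAF-R110 read at Ex/Em 485/520. Normalized to DMSO and 15 uM tetraoctylammonium bromide; AC50 from Hill fits.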

Assay [12] in a line: MultiTox-Fluor Cytotoxicity Assay - LYMP1-003 - Dead Cells (AID 961). Further: nearly all actives have a fitted effect of over 70% in size. Further: potency means the concentration at half of the fitted maximal effect. The note with it: LYMP1-003 lymphoblastoid cells, dead-cell protease fluorescence; series mostly up to 92.2 µM. In outline: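 LYMP1-003 human lymphoblastoid cells (2500/well) exposed to compound 16 h at 37 C in complete medium; dead-cell protease read with bis-AAF-R110 fluorescence (Ex/Em 485/520) after 60 min at room temperature. Normalized to DMSO and 15 uM tetraoctylammonium bromide; AC50 from Hill fit.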

Assay [13] in a line: MultiTox-Fluor Cytotoxicity Assay - LYMP1-003 - Live Cells (AID 962). Further: potency means the concentration at half of the fitted maximal effect. The following applies: LYMP1-003 lymphoblastoid cells, MultiTox-Fluor live-cell protease fluorescence; series mostly up to 92.2 µM. The essentials: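 Cells plated at 2500 per well and incubated 5 hr; compounds added and incubated 16 hr at 37 C; MultiTox-Fluor reagent added for 60 min at room temperature; fluorescence of liberated AFC measured at 405/510 nm.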

Assay [14] in a line: Cell Viability - LYMP1-003 - Assay at 24 hr (AID 963).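 Further: plate controls were DMSO only for no effect and tetraoctylammonium bromide positive control for full effect.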 The following applies: LYMP1-003 lymphoblastoid cell viability; series mostly up to 92.2 µM. In outline:
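Acute toxicity in LYMP1-003 lymphoblastoid cells: 24 hr compound treatment at 37 C, ATP measured with CellTiter-Glo after 30 min at room temperature. AC50 derived by fitting the Hill equation to qHTS titrations.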

Assay [15] in a line: Cell Viability - LYMP1-002 - Assay at 24 hr (AID 993). Further: on the % scale 0 is the no-effect control and ±100 the full control effect. The note with it: LYMP1-002 lymphoblastoid cells viability; series mostly up to 92.2 µM. The essentials: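 qHTS, LYMP1-002 lymphoblastoid, 24 h cpd, 37 C, CellTiter-Glo ATP luminescence; AC50 via Hill eq.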
The nature of assay [16]: qHTS Assay for Identification of Small Molecule Inducers of Hypoxia Response (AID 2120; active means well fitted curve in the direction sought with a large enough effect in the signal ratio, with a control signal flat, not every such curve was filed as active; the % refers to the signal ratio; further: 0% is about no effect). The following applies: hypoxia response reporter cells, beta-lactamase ratio readout; series mostly up to 104 µM. The essentials:
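Induction of beta-lactamase reporter activity was measured in CellSensor HRE-bla ME-180 cells after 17 h compound treatment at 37 degrees C, using CCF4 substrate and the 460nm/530nm emission ratio to derive AC50 values.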

In assay [17] the target is Peroxisome proliferator-activated receptor alpha (Homo sapiens) (UniProt Q07869). Briefly: qHTS assay for small molecule agonists of the peroxisome proliferator-activated receptor alpha (PPARalpha) signaling pathway (AID 651778). Further: % of control where 0% means no effect. The note with it: PathHunter PPARalpha complementation, chemiluminescence, 6 h; max response: stronger effect = higher value. In outline: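 Enzyme-fragment complementation assay in which ligand-bound PPARalpha translocates and forms an active enzyme that generates chemiluminescence. Cells were plated overnight, exposed to compound for 6 hr at 37 C, and then given detection reagent for 60 min at room temperature.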
Peroxisome proliferator-activated receptor alpha (Homo sapiens), sequence (Q07869 whole entry, looked up, the tested form may be a part): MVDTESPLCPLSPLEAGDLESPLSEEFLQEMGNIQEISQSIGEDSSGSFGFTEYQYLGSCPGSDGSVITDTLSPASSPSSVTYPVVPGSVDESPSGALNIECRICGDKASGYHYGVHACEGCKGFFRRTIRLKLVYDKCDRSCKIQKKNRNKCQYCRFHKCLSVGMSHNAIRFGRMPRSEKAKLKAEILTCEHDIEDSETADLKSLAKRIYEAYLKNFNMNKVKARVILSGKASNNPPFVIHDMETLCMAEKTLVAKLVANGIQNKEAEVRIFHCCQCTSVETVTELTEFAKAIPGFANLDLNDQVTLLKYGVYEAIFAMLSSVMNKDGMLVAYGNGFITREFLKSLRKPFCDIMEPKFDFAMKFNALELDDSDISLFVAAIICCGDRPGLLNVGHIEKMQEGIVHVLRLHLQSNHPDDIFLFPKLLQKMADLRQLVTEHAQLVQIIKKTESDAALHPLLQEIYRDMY

Assay [18] can be described thus: qHTS assay for small molecule agonists of the antioxidant response element (ARE) signaling pathway measured by Nrf2-dependant transcriptional activity - cell viability counter screen (AID 720653; active means well fitted curve in the direction sought with a large enough effect in the repeat runs; an effect the other way counts as inactive or inconclusive; further: on the % scale 0 is the no-effect control and ±100 the full control effect). The following applies: ARE-bla HepG2 viability, CellTiter-Glo ATP luminescence, 16 h; max response: stronger effect = lower value. In outline:
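ARE-bla HepG2 cells treated with compounds for 16 h at 37C; this counter screen measures viability as intracellular ATP by CellTiter-Glo luminescence after 30 min at room temperature.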

Assay [19] is described as follows: qHTS assay for cell viability of the p53RE-bla HCT-116 cell line (AID 743292). Further: on the % scale 0 is the no-effect control and ±100 the full control effect; nearly all actives have a fitted effect of over 55% in size. The note with it: p53RE-bla HCT-116 viability, ATP luminescence, 16 h; series mostly up to 95 µM. The essentials:
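After plating at 4,000 cells per well and a 5 h rest at 37 C, HCT-116 cells carrying p53RE-bla received test chemicals in DMSO. Sixteen hours later at 37 C, CellTiter-Glo was added and luminescence recorded following 30 min at room temperature.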

Assay [20] can be described thus: Cellular Toxicity (caspase-3) NIH 3T3 (AID 666).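 Further: caspase signal read after 16 h compound exposure; 0% = DMSO basal and 100% = 100 µM tamoxifen stimulation.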 The note with it: NIH 3T3 caspase-3 activation, apoptosis/toxicity, 0% DMSO, 100% is 100 µM tamoxifen; series mostly up to 92.2 µM. In outline:
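Concentration-response qHTS in NIH 3T3 mouse fibroblasts scores caspase-3/7 activation as rising luminescence after 16 hr compound exposure. Signals are scaled between DMSO-only and 100 uM tamoxifen.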

Where “and” joins values, the source holds several entries; their conditions need not be identical. Equal values may be shown once. Unmarked numbers belong to inactive results. Records with an inconclusive call do not appear. Calls of active or inactive are those of the source. Unless noted, the call rests on the fitted dose curve; in most records, active means well fitted curve in the direction sought with a large enough effect; inconclusive means small, poorly fitted or top-dose-only effect, or another doubt; inactive means no such curve, though single readings can be large; an effect the other way counts as inactive or inconclusive. Where only a bound is given, the exact number is not on record here.

On to `O=[N+]([O-])c1cc(Cl)c(Cl)c(Cl)c1Cl`, for which the figures for the Potency in assay [1], in assay [11] and in assay [12] were greater than 92 µM, 25.1 µM (active) and 50.1 µM (active), respectively. For the same molecule, the Potency result in assay [2], in assay [3], in assay [4], in assay [5], in [8] and in [10] was “inactive” each time. Moreover, the Potency result in assay [13], in assay [14], in [15], in assay [16] and in [19] was “inactive” in each case. Further, the call in assay [6], in assay [7] and in assay [9] was inactive. Besides, the max response in assay [17] was -1.46%; in [18], -4.59%.
As to `CCCCC(CC)COP(=O)(OCC(CC)CCCC)OCC(CC)CCCC` (stereo not drawn), the Potency in assay [1] was greater than 92 µM. Also, the Potency entry in [2], in assay [3], in assay [4], in assay [5], in assay [8] and in assay [10] was “inactive” each time. Further, the Potency result in [11], in assay [12], in assay [13], in [14], in [15] and in [16] was “inactive” throughout. Further, in assay [19], the Potency result is “inactive”. Also, the result in assay [6], in [7], in assay [9] and in [20] was inactive. The max response is -6.02% in [17] and -10.8% in [18].
For the molecule `C=CC(=O)OCCCCCCOC(=O)C=C`, the Potency in assay [1] is greater than 92 µM; in [12] it was 31.6 µM (active); in assay [13] it was 50.1 µM (active). The Potency entry in assay [2], in assay [3], in assay [4], in assay [5], in assay [10] and in assay [16] was “inactive” throughout. Besides, the Potency result in assay [19] is “inactive”. Moreover, the call in [6], in [9] and in assay [20] was inactive. The max response is 0.65% and -0.822% in assay [17]; -16.8% and -7.99% in [18].
Take `Nc1ccccc1O`: the Potency in [1] is greater than 92 µM; in assay [12], 10 µM (active). Also, the Potency entry in [2], in [3], in assay [4], in assay [5], in [8] and in [10] was “inactive” each time. In addition, the Potency result in assay [11], in assay [14], in assay [15], in assay [16] and in assay [19] was “inactive” throughout. For the same molecule, the result in assay [6], in assay [7], in [9] and in [20] was inactive. The figures for the max response in assay [17] and in [18] were -1.39% and -24.7%, respectively.
`CC(C)(C)C(=O)C1C(=O)c2ccccc2C1=O`: the Potency in [1] is greater than 92 µM. The Potency result in [2], in assay [3], in assay [4], in assay [5], in assay [8] and in assay [10] was “inactive” each time. Also, the Potency entry in assay [11], in assay [12], in [13], in assay [14], in [15] and in assay [16] was “inactive” in each case. For the same molecule, in [19], the Potency entry is “inactive”. In addition, the molecule was classed as inactive in [6], in assay [7], in [9] and in [20]. The results for the max response in assay [17] and in [18] were 0.134% and -24.2%, respectively.
